Among the data in PubChem BioAssay are inhibition values, retold here.

SMILES strings stand for the structures.

Common to all, as to test: inhibition of PEG-3 promoter-driven reporter – cell-based, HeLa, luciferase, CREF/GAPDH counter-screen panel, dose response (AID 624167)
Background: The purpose of a counterscreen is to sort out artefacts and off-target activity.

The target of experiment [1] is PEG-3 (UniProt Q6IN02). Conditions: CREF/GAPDH counter-screens; HeLa PEG-Prom luciferase reporter, overnight, run 1, dose range 1, at 100 µM (top of the series) unless noted.
Sequence of PEG-3 (Q6IN02 whole entry, looked up): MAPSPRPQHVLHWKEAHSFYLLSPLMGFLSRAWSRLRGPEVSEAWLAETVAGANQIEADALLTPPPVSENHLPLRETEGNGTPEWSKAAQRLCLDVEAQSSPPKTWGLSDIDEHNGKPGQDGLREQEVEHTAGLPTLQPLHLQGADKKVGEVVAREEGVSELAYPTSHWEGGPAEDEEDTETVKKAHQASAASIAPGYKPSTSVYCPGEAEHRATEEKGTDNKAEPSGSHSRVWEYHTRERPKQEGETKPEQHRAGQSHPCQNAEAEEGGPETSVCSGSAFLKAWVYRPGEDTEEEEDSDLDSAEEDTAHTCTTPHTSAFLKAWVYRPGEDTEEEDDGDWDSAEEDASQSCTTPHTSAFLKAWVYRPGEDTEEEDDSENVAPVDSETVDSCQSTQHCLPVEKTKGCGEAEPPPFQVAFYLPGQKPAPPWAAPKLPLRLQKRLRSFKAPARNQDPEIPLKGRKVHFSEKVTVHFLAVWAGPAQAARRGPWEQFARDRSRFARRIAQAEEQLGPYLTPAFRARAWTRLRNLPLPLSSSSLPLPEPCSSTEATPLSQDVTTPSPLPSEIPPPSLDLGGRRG
Experiment [2] concerns the target PEG-3 (UniProt Q6IN02). Conditions: CREF/GAPDH counter-screens; HeLa PEG-Prom luciferase reporter, overnight, run 2, dose range 1, at 100 µM (top of the series) unless noted.
The subject of experiment [3] is Rat fibroblasts (CREF). Conditions: CREF/GAPDH counter-screens; run 1, dose range 1, at 100 µM (top of the series).
Experiment [4] concerns Rat fibroblasts (CREF). Conditions: CREF/GAPDH counter-screens; run 2, dose range 1, at 100 µM (top of the series).

What is called inhibition is the drop in the measured response relative to a control, in per cent. In the case of `Cc1ccc(C(=O)CN2C(=O)c3ccccc3S2(=O)=O)cc1`, the inhibition with PEG-3 [1] is 93.5%; in the experiment with PEG-3 [2] it was 92.4%; in the experiment with Rat fibroblasts (CREF) [3] it was 87.2%; with Rat fibroblasts (CREF) [4], 87.5%.
For the compound `CC(C)Cc1ccc(C(C)C(N)=NCCc2ccccc2)cc1` (centres undefined), the inhibition turned out to be 97.4% with PEG-3 [1], 102% in the experiment with PEG-3 [2], 100% in the experiment with Rat fibroblasts (CREF) [3] and 99.2% in the experiment on Rat fibroblasts (CREF) [4].
As to `O=C(NNC(=O)c1cccnc1SCc1cccc([N+](=O)[O-])c1)c1ccccn1`, the inhibition is 65.1% with PEG-3 [1], 56.6% with PEG-3 [2], 46.9% in the experiment on Rat fibroblasts (CREF) [3] and 42.9% in the experiment with Rat fibroblasts (CREF) [4].
Consider `CN(C(=O)COC(=O)/C=C/c1cccc([N+](=O)[O-])c1)C1CCS(=O)(=O)C1` (centres undefined), for which the inhibition in the experiment with PEG-3 [1] was 47.5%; in the experiment with PEG-3 [2] it was 44.7%; with Rat fibroblasts (CREF) [3], 6.76%; with Rat fibroblasts (CREF) [4], 36.6%.
For the compound `CCCCC(=O)NC(c1ccccc1)c1ccc2cccnc2c1O` (centres undefined), the inhibition is 90.4% with PEG-3 [1], 93.6% with PEG-3 [2], -26% in the experiment on Rat fibroblasts (CREF) [3] and -7.89% in the experiment with Rat fibroblasts (CREF) [4].
As for `CCOc1cccc(/C=N/NC(=S)Nc2cc(S(=O)(=O)N3CCOCC3)ccc2N2CCOCC2)c1O`, the inhibition worked out at 70.7% with PEG-3 [1], 50.5% with PEG-3 [2], 26.2% in the experiment on Rat fibroblasts (CREF) [3] and 48.3% in the experiment on Rat fibroblasts (CREF) [4].
`O=C(/C=C/c1ccccc1)Nc1cccc(C(=O)O)c1`: the inhibition worked out at 99% in the experiment with PEG-3 [1], 97.4% with PEG-3 [2], 96.8% with Rat fibroblasts (CREF) [3] and 95.7% in the experiment with Rat fibroblasts (CREF) [4].
Take `Cc1ccc(C(=O)Nc2cnc3ccccc3c2)cc1`: the inhibition with PEG-3 [1] stood at 91.5%; in the experiment with PEG-3 [2], 98%; in the experiment with Rat fibroblasts (CREF) [3] it was 83.4%; with Rat fibroblasts (CREF) [4], 77.7%.
In the same order, the values of `Cc1ccc(/C=C2\SC(=S)N(CCCC(=O)NNC(=O)c3ccccc3O)C2=O)cc1` are 81.6%, 73.5%, 10.1% and 11%.
In the case of `Cc1cc(C)c2c(N)c(C(=O)Nc3ncc(C)s3)sc2n1`, the inhibition turned out to be 90.9% with PEG-3 [1], 98.2% with PEG-3 [2], 99.2% in the experiment with Rat fibroblasts (CREF) [3] and 98.9% in the experiment on Rat fibroblasts (CREF) [4].
For `COc1ccc(S(=O)(=O)/N=C2\C=C(Nc3ccc(O)cc3)C(=O)c3ccccc32)cc1`, the inhibition with PEG-3 [1] was determined as 96.4%; with PEG-3 [2] it was 99.7%; in the experiment with Rat fibroblasts (CREF) [3], 101%; in the experiment on Rat fibroblasts (CREF) [4], 97.4%.
As to `COc1cc(C(=O)N/N=C(\c2ccccc2)c2ccccn2)cc(OC)c1OC`, the inhibition with PEG-3 [1] came out at 72.6%; with PEG-3 [2] it was 74.9%; in the experiment on Rat fibroblasts (CREF) [3], 72.1%; in the experiment with Rat fibroblasts (CREF) [4], 63.3%.
On to `COC(CNC(=O)c1ccc2c3c(onc13)-c1ccccc1C2=O)OC`, for which the inhibition with PEG-3 [1] turned out to be 102%; in the experiment with PEG-3 [2], 102%; in the experiment on Rat fibroblasts (CREF) [3], 98.9%; in the experiment with Rat fibroblasts (CREF) [4], 100%.
For `COc1ccccc1C(=O)Nc1nc2ccccc2[nH]1`, the inhibition turned out to be 99.2% with PEG-3 [1], 102% in the experiment with PEG-3 [2], 100% in the experiment with Rat fibroblasts (CREF) [3] and 99.5% in the experiment with Rat fibroblasts (CREF) [4].
Take `CCC(c1ccc(O)c(O)c1)C(CC)c1ccc(O)c(O)c1` (centres undefined): the inhibition in the experiment with PEG-3 [1] was 102%; with PEG-3 [2], 101%; with Rat fibroblasts (CREF) [3] it was 100%; in the experiment with Rat fibroblasts (CREF) [4], 97.1%.
For the compound `Cc1ccc(OCC(=O)c2cc(C)n(-c3ccccc3)c2C)c([N+](=O)[O-])n1`, the inhibition in the experiment with PEG-3 [1] was 77.6%; in the experiment with PEG-3 [2] it was 74.5%; in the experiment with Rat fibroblasts (CREF) [3], -20%; in the experiment on Rat fibroblasts (CREF) [4] it was -61.9%.
As to `O=C(O)c1ccc(N/N=C/c2ccc3nccnc3c2)cc1`, the inhibition turned out to be 101% with PEG-3 [1], 102% with PEG-3 [2], 58.2% in the experiment on Rat fibroblasts (CREF) [3] and 45.3% in the experiment on Rat fibroblasts (CREF) [4].
Taken in the same sequence, the figures for `Cc1cc(C(=O)Nc2cccc(C(=O)O)c2)oc1C` were 88.1%, 85.8%, 49.8% and 52.7%.
As to `Cc1ccc(-n2c(N)c(C(=O)Nc3c(C)n(C)n(-c4ccccc4)c3=O)c3nc4ccccc4nc32)cc1`, the inhibition with PEG-3 [1] stood at 52.5%; in the experiment with PEG-3 [2] it was 62.7%; with Rat fibroblasts (CREF) [3] it was 89.4%; with Rat fibroblasts (CREF) [4], 83.7%.
In the case of `CN1C/C(=C/c2ccccc2[N+](=O)[O-])C(=O)/C(=C\c2ccccc2[N+](=O)[O-])C1`, the inhibition in the experiment with PEG-3 [1] is 101%; with PEG-3 [2], 102%; in the experiment with Rat fibroblasts (CREF) [3], 71.1%; with Rat fibroblasts (CREF) [4], 95.6%.
For `CCOc1ccc(NC(=O)Nc2cccc(C(=O)O)c2)cc1`, the inhibition with PEG-3 [1] came out at 98%; with PEG-3 [2] it was 94.6%; in the experiment with Rat fibroblasts (CREF) [3], 91.9%; in the experiment on Rat fibroblasts (CREF) [4], 94.1%.
In the same order, the values of `S=C(NN=C(c1ccccc1)c1ccccn1)N(Cc1ccccn1)Cc1ccccn1` are 102%, 102%, 97.9% and 98%.
Taken in the same sequence, the figures for `COc1cc(NS(C)(=O)=O)ccc1Nc1c2ccccc2nc2ccccc12` were 102%, 99.2%, 86.1% and 95.2%.
As for `O=C(Nc1nc2cc3c(cc2s1)OCCO3)c1ccco1`, the inhibition is 97.8% with PEG-3 [1], 95.5% with PEG-3 [2], 92.9% in the experiment with Rat fibroblasts (CREF) [3] and 95.1% in the experiment with Rat fibroblasts (CREF) [4].
On to `CCN(CCO)c1ccc(N=Nc2cc(C)[nH]n2)cc1`, for which the inhibition was 95.5% with PEG-3 [1], 98.9% with PEG-3 [2], 99.4% in the experiment with Rat fibroblasts (CREF) [3] and 98.6% in the experiment on Rat fibroblasts (CREF) [4].
As to `O=C(COc1ccc2c(c1)CCC2)Nc1ccccn1`, the inhibition stood at 98.8% in the experiment with PEG-3 [1], 94.2% with PEG-3 [2], 97.5% in the experiment with Rat fibroblasts (CREF) [3] and 94.5% in the experiment with Rat fibroblasts (CREF) [4].
Taken in the same sequence, the figures for `OCCNc1c2ccccc2nc2ccccc12` were 99.6%, 98.1%, 73.9% and 94.8%.
In the case of `COc1ccc(NC(=O)c2cc(-c3ccccn3)nc3ccccc23)cc1S(=O)(=O)N(C)C`, the inhibition was 56.4% with PEG-3 [1], 61.2% with PEG-3 [2], -4.8% with Rat fibroblasts (CREF) [3] and -6.75% with Rat fibroblasts (CREF) [4].
For the compound `CN(C)c1ccc(/C=C2\SC(=O)N(CCc3nnc(N)s3)C2=O)cc1`, the inhibition with PEG-3 [1] came to 62%; with PEG-3 [2], 77.4%; in the experiment on Rat fibroblasts (CREF) [3] it was 83%; in the experiment on Rat fibroblasts (CREF) [4], 82.3%.
In the case of `Cc1ccsc1/C=N/Nc1cccc(C(=O)O)c1`, the inhibition in the experiment with PEG-3 [1] was found to be 98.1%; with PEG-3 [2] it was 88.9%; in the experiment on Rat fibroblasts (CREF) [3], 51.5%; with Rat fibroblasts (CREF) [4] it was 42.9%.
`O=C(Nc1ccccc1C(=O)Nc1nnc(C(F)(F)F)s1)c1ccccc1`: the inhibition with PEG-3 [1] is 93%; in the experiment with PEG-3 [2], 88.8%; in the experiment with Rat fibroblasts (CREF) [3], -3.72%; in the experiment with Rat fibroblasts (CREF) [4], 11.8%.
Consider `CCc1ccc(/C=C2\SC(=S)N(CCCC(=O)Nc3cc(C)on3)C2=O)cc1`, for which the inhibition is 80% in the experiment with PEG-3 [1], 87.3% with PEG-3 [2], 29.1% in the experiment with Rat fibroblasts (CREF) [3] and 27.4% in the experiment on Rat fibroblasts (CREF) [4].
In the same order, the values of `Cc1cc(C)c2sc(NNC(=O)c3ccc(S(=O)(=O)N4CCc5ccccc5C4)cc3)nc2c1` are 84.2%, 94.7%, 53.3% and 25.5%.
As for `O=C(N/N=C/c1cc([N+](=O)[O-])ccc1O)c1ccc(COc2ccc3c(c2)CCC3)o1`, the inhibition with PEG-3 [1] is 52.4%; with PEG-3 [2], 95.1% [run 2, dose range 1, at 25 µM]; with Rat fibroblasts (CREF) [3], 29.5%; with Rat fibroblasts (CREF) [4], 55.1%.
On to `CCn1nc(C)cc1-c1nnc(Sc2ncc([N+](=O)[O-])s2)n1C`, for which the inhibition with PEG-3 [1] came out at 102%; with PEG-3 [2] it was 101%; with Rat fibroblasts (CREF) [3], 99.4%; in the experiment with Rat fibroblasts (CREF) [4] it was 98.8%.
`CCOc1ccc(OCc2cccc(C(=O)O)c2)cc1`: the inhibition with PEG-3 [1] was 91.5%; in the experiment with PEG-3 [2] it was 91.5%; in the experiment on Rat fibroblasts (CREF) [3] it was 96.6%; in the experiment with Rat fibroblasts (CREF) [4] it was 97.5%.
